Assay results as given in PubChem BioAssay (NCATS).
Results filed as inconclusive are left out. The source made the active and inactive calls. Calls come from the whole dose curve; as a rule, active = well fitted curve in the direction sought with a large enough effect; inconclusive = small, poorly fitted or top-dose-only effect, or another doubt; inactive = no such curve, though single readings can be large; an effect the other way counts as inactive or inconclusive.

Columns and labels:
[1] = qHTS of pediatric cancer cell lines to identify multiple opportunities for drug repurposing: Confirmatory screen for MG 63 (6-TG R) cells (AID 1347119); note: nearly all actives have a fitted effect of over 55% in size; note: potency is the fitted concentration of half-maximal effect
Summary of the method: (§1)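 Viability after 48 h compound treatment at 37C, 500-1,000 cells/well, read as ATP luminescence with CellTiter-Glo. Primary screens used 11-point (MIPE, 0.78 nM-46 µM) or 8-point (NPC, 0.59 nM-46 µM) final concentrations; follow-up screens used 11-point dilutions.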

[2] = qHTS of pediatric cancer cell lines to identify multiple opportunities for drug repurposing: Confirmatory screen for control Hh wild type fibroblast cells (AID 1347121); note: nearly all actives have a fitted effect of over 70% in size; note: potency is the fitted concentration of half-maximal effect
Summary of the method: as §1

[3] = qHTS of pediatric cancer cell lines to identify multiple opportunities for drug repurposing: Confirmatory screen for U-2 OS cells (AID 1347122); note: nearly all actives have a fitted effect of over 65% in size; note: potency is the fitted concentration of half-maximal effect
Summary of the method: as §1

[4] = qHTS of pediatric cancer cell lines to identify multiple opportunities for drug repurposing: Confirmatory screen for Rh41 cells (AID 1347123);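 note: 48 h compound exposure; nearly all actives have a fitted effect of over 60% in size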; note: potency is the fitted concentration of half-maximal effect
Summary of the method: as §1

[5] = qHTS of pediatric cancer cell lines to identify multiple opportunities for drug repurposing: Confirmatory screen for RD cells (AID 1347124);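 note: cells exposed to compound for 48 h before viability readout; nearly all actives have a fitted effect of over 65% in size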; note: potency is the fitted concentration of half-maximal effect
Summary of the method: as §1

[6] = qHTS of pediatric cancer cell lines to identify multiple opportunities for drug repurposing: Confirmatory screen for Rh18 cells (AID 1347125); note: nearly all actives have a fitted effect of over 55% in size; note: potency is the fitted concentration of half-maximal effect
Summary of the method: as §1

[7] = qHTS of pediatric cancer cell lines to identify multiple opportunities for drug repurposing: Confirmatory screen for Rh30 cells (AID 1347126); note: nearly all actives have a fitted effect of over 55% in size; note: potency is the fitted concentration of half-maximal effect
Summary of the method: as §1

[8] = qHTS of pediatric cancer cell lines to identify multiple opportunities for drug repurposing: Confirmatory screen for Saos-2 cells (AID 1347127); note: nearly all actives have a fitted effect of over 60% in size; note: potency is the fitted concentration of half-maximal effect
Summary of the method: as §1

[9] = qHTS of pediatric cancer cell lines to identify multiple opportunities for drug repurposing: Confirmatory screen for OHS-50 cells (AID 1347128);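 note: compound exposure lasted 48 h at 37 degrees C; nearly all actives have a fitted effect of over 55% in size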; note: potency is the fitted concentration of half-maximal effect
Summary of the method: as §1

[10] = qHTS of pediatric cancer cell lines to identify multiple opportunities for drug repurposing: Confirmatory screen for SK-N-SH cells (AID 1347129);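 note: cells exposed to compound for 48 h before viability read; nearly all actives have a fitted effect of over 60% in size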; note: potency is the fitted concentration of half-maximal effect
Summary of the method: as §1

[11] = test system: Zika virus NS2B-NS3 protease; assay: Primary screen GU AMC qHTS for Zika virus inhibitors (AID 1347154); note: nearly all actives have a fitted effect of over 70% in size
Summary of the method: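 Unlinked Zika NS2B hydrophilic domain–NS3 protease complex at 25 nM in 10 mM Tris-HCl pH 8.0, 0.01% Tween 20, with an AMC peptide substrate. Fluorescence change (340/450 nm) over 15 min at room temperature, normalized to controls, fitted to 4-parameter Hill.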

[12] = test system: Zika virus NS2B-NS3 protease (unlinked complex); assay: Primary screen GU Rhodamine qHTS for Zika virus inhibitors: Unlinked NS2B-NS3 protease assay (AID 1347159); note: nearly all actives have a fitted effect of over 60% in size; note: potency is the fitted concentration of half-maximal effect
Summary of the method: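 A qHTS format was used, with compound concentrations ranging up to 114 microM. Each compound was preincubated with 25 nM NS2B-NS3 protease, and the substrate was then added at 1.5 microM. Curves were fitted with a 4-parameter Hill model.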

[13] = test system: Zika virus NS2B-NS3 protease (linked construct); assay: Primary screen NINDS Rhodamine qHTS for Zika virus inhibitors (AID 1347160); note: nearly all actives have a fitted effect of over 55% in size; note: potency is the fitted concentration of half-maximal effect
Summary of the method: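 Kinetic fluorescence (Ex 480 nm, Em 540 nm) over 15 min with 1.5 microM Rhodamine110 peptide and 25 nM linked protease.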

[14] = qHTS of pediatric cancer cell lines to identify multiple opportunities for drug repurposing: Confirmatory screen for TC32 cells (AID 1347118);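 note: cells exposed to compound for 48 h before the read; nearly all actives have a fitted effect of over 65% in size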; note: potency is the fitted concentration of half-maximal effect
Summary of the method: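 qHTS, TC32, 48 h drug treatment, CellTiter-Glo luminescence as a proxy for metabolically active cells; primary top concentration 46 µM (MIPE 11-pt, NPC 8-pt); confirmatory 11-pt.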

Measured: Potency

C[C@@H]1[C@H](O)[C@@H](C)C=CC=CC=CC=CC=CC=CC=C[C@H](O[C@@H]2O[C@H](C)[C@H](O)[C@H](N)[C@@H]2O)C[C@@H]2O[C@](O)(C[C@@H](O)C[C@@H](O)[C@H](O)CC[C@@H](O)C[C@@H](O)CC(=O)O[C@H]1C)C[C@H](O)[C@@H]2C(=O)O
not listed: [11] | [12] | [13] | [14]
inactive: all other assays above

CC1=C(CC(=O)O)c2cc(F)ccc2C1=Cc1ccc(S(C)=O)cc1 (stereo not drawn)
not listed: [12] | [13] | [14]
inactive: all other assays above

C[C@H](c1ccc(F)cc1CCCC(=O)O)N(c1cc(F)ccc1F)S(=O)(=O)c1ccc(Cl)cc1
active: [12] 14100 nM | [13] 14100 nM
inactive: [1] | [2] | [3] | [4] | [7] | [8] | [10]

C[C@@]1(C(=O)Nc2ccc(F)nc2)CCCN1c1nc(Nc2cc(C3CC3)[nH]n2)c2cccn2n1
inactive: [11] | [12] | [13]
active: [1] 104 nM | [2] 14700 nM | [3] 1650 nM | [4] 208 nM | [6] 7370 nM | [8] 1850 nM | [9] 5220 nM | [10] 1660 nM

CCN(CCO)CCCOc1ccc2c(Nc3cc(CC(=O)Nc4cccc(F)c4)[nH]n3)ncnc2c1
active: [14] 41.4 nM
not listed: [1] | [4] | [9] | [10]
inactive: all other assays above

CN1CCN(c2ncc(-c3cc(Cl)cc(Cl)c3Cl)c(N)n2)CC1
active: [10] 20900 nM
not listed: [6] | [7] | [12] | [13] | [14]
inactive: all other assays above

CC1(COc2ccc3c(c2)ncn3-c2ccc3cccc(N4CCC(N)CC4)c3n2)COC1
active: [3] 10400 nM | [4] 8270 nM | [10] 10500 nM
not listed: [7] | [9] | [14]
inactive: all other assays above

NC(N)=Nc1nc(CSCCC(N)=NS(N)(=O)=O)cs1
not listed: [12] | [13]
inactive: all other assays above

Cc1ccc(S(=O)(=O)Nc2nc3ccccc3nc2Nc2ccc3nsnc3c2)cc1
inactive: [2] | [6] | [10] | [11]
active: [14] 229 nM | [1] 16200 nM

Nc1ccn([C@@H]2O[C@H](CO)[C@@H](O)[C@H]2O)c(=O)n1
inactive: [1] | [2] | [3] | [6] | [11]
active: [14] 329 nM

Cc1ccc(C(=O)N(CCCN)[C@@H](c2oc3cc(Cl)ccc3c(=O)c2Cc2ccccc2)C(C)C)cc1
active: [14] 10.4 nM | [1] 23.3 nM | [3] 36.9 nM | [4] 9.3 nM | [5] 16.5 nM | [6] 26100 nM | [7] 23300 nM | [8] 9.3 nM | [9] 9.3 nM
inactive: [11]

CN(C)CC[C@H](CSc1ccccc1)Nc1ccc(S(=O)(=O)NC(=O)c2ccc(N3CCN(Cc4ccccc4-c4ccc(Cl)cc4)CC3)cc2)cc1[N+](=O)[O-]
active: [1] 1470 nM | [3] 737 nM | [4] 4650 nM | [6] 1310 nM | [8] 5850 nM
inactive: [2]

CC(C)CN(C[C@H](O)[C@H](Cc1ccccc1)NC(=O)O[C@H]1CCOC1)S(=O)(=O)c1ccc(N)cc1
active: [1] 8270 nM
not listed: [12] | [13] | [14]
inactive: all other assays above

CSc1cccc(Nc2ncc3cc(-c4c(Cl)cccc4Cl)c(=O)n(C)c3n2)c1
inactive: [11]
active: [14] 2930 nM | [1] 1850 nM | [3] 3290 nM | [4] 465 nM | [5] 369 nM | [6] 3290 nM | [7] 6570 nM | [8] 2330 nM | [9] 4650 nM | [10] 2640 nM

C=C1[C@H](n2cnc3c(=O)[nH]c(N)nc32)C[C@H](O)[C@H]1CO
not listed: [11] | [12] | [13] | [14]
inactive: all other assays above

Cc1ccc(C(=O)N(CCCN)[C@@H](c2nc3cc(Cl)ccc3c(=O)n2Cc2ccccc2)C(C)C)cc1
active: [1] 75.9 nM | [3] 60.3 nM | [4] 24 nM | [5] 2400 nM | [7] 38000 nM | [8] 67.6 nM | [10] 12100 nM
inactive: [2] | [6] | [11]
